{
  "source": "PubChem BioAssay AID493151",
  "about": "(Sanford-Burnham Center for Chemical Genomics, 2011)",
  "note": "The campaign covered roughly 1,400 compounds. About 860 (61%) were called active.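 Rule for the calls: active = inhibition reaching a set limit, 80% of the first screen's cutoff, at 20 µM in any replicate; inactive = the rest.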 So high a share suggests a set chosen from earlier hits. Shown is part of a subset that was picked to be rich in actives.",
  "data": [
    {"target": "DNA dC->dU-editing enzyme APOBEC-3A (Homo sapiens) (UniProt P31941)", "sequence (P31941 whole entry, looked up)": "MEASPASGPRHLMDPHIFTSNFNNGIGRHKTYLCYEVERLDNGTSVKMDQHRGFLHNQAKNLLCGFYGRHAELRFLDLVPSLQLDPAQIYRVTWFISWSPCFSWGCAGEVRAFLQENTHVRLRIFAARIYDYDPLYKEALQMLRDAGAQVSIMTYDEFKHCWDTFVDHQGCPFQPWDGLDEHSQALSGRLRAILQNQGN", "experiment": "A3A ssDNA deamination blockers, replicate testing – biochemical, single concentration, fluorescence readout, selectivity assay for APOBEC3G inhibitor project, confirmation (AID 493151);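 note: plate controls were DMSO wells with A3A for no effect and wells lacking A3A enzyme for full effect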", "details": "recombinant A3A, ssDNA deaminase UDG fluorescence assay; at 20 µM; active compounds read high", "values": [
      {"smiles": "CCN(CC)CCOC(=O)c1cc2cc(COC)ccc2o1", "inhibition": "80.1% (active)"},
      {"smiles": "O=C(O)CCn1cc(C=C2C(=O)NC(=S)NC2=O)c(-c2cccc(Br)c2)n1", "inhibition": "52.3% (active)"}
    ]}
  ]
}
